# Out of some 190,000 compounds screened, about 1,300 (0.68%) were called active. Rule as the data show it: active = inhibition above about 50%; inactive = the rest. This excerpt belongs to a sample that is enriched for actives.
# Molecular target: Mannose-6-phosphate isomerase (Homo sapiens) (UniProt P34949)
# Assay: MPI inhibition at elevated mannose 6-phosphate – biochemical, fluorescence intensity, high mannose 6-phosphate, primary screen (AID 1220)
# Details: recombinant PMI enzyme, coupled fluorescence intensity; at 20 µM; stronger effect = higher value
# Sequence of Mannose-6-phosphate isomerase (Homo sapiens) (P34949 whole entry, looked up): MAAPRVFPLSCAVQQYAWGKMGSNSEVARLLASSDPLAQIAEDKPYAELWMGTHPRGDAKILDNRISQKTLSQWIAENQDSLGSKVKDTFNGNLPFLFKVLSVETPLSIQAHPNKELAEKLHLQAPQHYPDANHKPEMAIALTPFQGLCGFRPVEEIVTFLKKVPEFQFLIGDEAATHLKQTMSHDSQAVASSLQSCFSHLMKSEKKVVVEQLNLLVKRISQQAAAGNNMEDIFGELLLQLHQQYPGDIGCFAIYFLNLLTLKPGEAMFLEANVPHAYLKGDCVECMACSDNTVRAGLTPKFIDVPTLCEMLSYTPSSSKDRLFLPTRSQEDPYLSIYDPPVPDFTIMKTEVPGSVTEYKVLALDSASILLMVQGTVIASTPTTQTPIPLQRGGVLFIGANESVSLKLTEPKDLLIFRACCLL
row,SMILES,inhibition
1,Cc1cccc(C(=O)NC(NCCc2ccccc2)C(Cl)(Cl)Cl)c1 (configuration not stated),1.5% (inactive)
2,CCN(C(=O)CSc1nnc(-c2c[nH]c3ccccc23)o1)C1CCS(=O)(=O)C1 (configuration not stated),4.2% (inactive)
3,COc1ccc(C2CC(=O)N3CN(Cc4ccco4)CSC3=C2C#N)cc1 (configuration not stated),73.2% (active)
4,CCOc1ccc(OCCCCNCCN)cc1,-2.4% (inactive)
5,Cc1ccnc(NC(=O)C(C)n2cc([N+](=O)[O-])cn2)c1 (configuration not stated),-10.1% (inactive)
6,C=CCn1c(NC(=O)c2ccco2)c(S(=O)(=O)c2ccccc2)c2nc3ccccc3nc21,34.3% (inactive)
7,Nc1ccc2c3c(cccc13)CC2,64.4% (active)
8,Oc1ccc(Br)cc1/C=N/Nc1nc(N2CCCCC2)nc(N2CCOCC2)n1,20% (inactive)
9,Cc1onc(-c2c(F)cccc2Cl)c1C(=O)N1CCCc2ccccc21,4.2% (inactive)
10,Cc1ccccc1Cn1nnc(-c2ccc3c(c2)OCO3)n1,12.9% (inactive)
11,O=C1CC(N2CCN(c3ccc(F)cc3)CC2)C(=O)N1c1ccc2c(c1)OCO2 (configuration not stated),24.1% (inactive)
12,CCOC(=O)CNC(=O)CSc1nnc(SCC(=O)NCC(=O)OCC)s1,-6.4% (inactive)
13,c1ccc2c(c1)ccc1ncccc12,-5.5% (inactive)
14,CCOc1ccc(C(NC(=O)/C=C/c2ccco2)c2ccc(OC)c(OC)c2)cc1 (configuration not stated),10.3% (inactive)
15,COc1ccc(OCC(=O)Nc2cccc3ncccc23)cc1,3.4% (inactive)
16,Cc1cc(=O)n2nc(N3CCC(C(=O)NC4CCCc5ccccc54)CC3)sc2n1 (configuration not stated),-0.3% (inactive)
17,O=C(CSCc1ccccc1)N1CCN(Cc2ccc3c(c2)OCO3)CC1,9.8% (inactive)
18,CCCCCNCc1cccn1C,-9.2% (inactive)
19,COc1ccc(NC(=O)CSc2nc(N)c3cc4c(nc3n2)CCCC4)c(OC)c1,-6.7% (inactive)
20,CCOc1cc(-c2conc2N)cc(OCC)c1OCC,4.6% (inactive)
21,Cc1ccc(C(=O)NC(=S)Nc2cccc(NC(=O)c3ccccc3)c2)cc1[N+](=O)[O-],0.9% (inactive)
22,CCOC(=O)c1c(NC(=O)c2cccs2)sc2c1CC(C)(C)OC2,21.6% (inactive)
23,COC(=O)C1=C(C)NC(C)=C(C(=O)OC)C1c1ccc(-c2cc(Cl)ccc2Cl)o1,-1.9% (inactive)
24,COc1cc(/C=N/S(=O)(=O)CCc2ccccc2)ccc1O,14.1% (inactive)
25,COC(=O)/C(=C1/Oc2ccc(C)cc2S1)C(F)(F)F,1.2% (inactive)
26,COc1cccc(C(=O)Nc2ccc3c(c2)C(=O)N(CCC(=O)O)C3=O)c1,3.7% (inactive)

row,SMILES,inhibition
1,Cc1ccc(C(=O)ONc2ccc(N=NC(=O)c3ccccc3O)cc2)cc1,-5.4% (inactive)
2,COc1ccc(C(=O)N/N=C(\C)CC(=O)N2CCN(C=O)CC2)cc1,-9.2% (inactive)
3,Cc1ccc(NC(=O)c2cc3ccccc3o2)cc1S(=O)(=O)N(C)C,36.9% (inactive)
4,Nc1ccc2nn(-c3ccccc3)nc2c1,57.9% (active)
5,CN(C)CCCCOc1cccc(Br)c1,-14% (inactive)
6,COC(=O)c1c(N)n(-c2ccc(N3CCOCC3)cc2)c2nc3ccccc3nc12,20% (inactive)
7,Cc1ccc(C)n1-c1ccccc1N1CCCCC1,-1.9% (inactive)
8,Cc1ccc(S(=O)(=O)c2nc(-c3ccco3)oc2SCC(=O)NCC2CCCO2)cc1 (configuration not stated),18.4% (inactive)
9,CCN(c1cccc(C)c1)C(C(=O)Nc1ccc(OC)cc1)c1cc2c(cc1[N+](=O)[O-])OCO2 (configuration not stated),54.3% (active)
10,COc1nsnc1N1CCOCC1,-11.2% (inactive)
11,CCOc1ccc(NC(=S)Nc2cc(OC)c(Cl)cc2OC)cc1,24.8% (inactive)
12,Nc1cc(Cl)ccc1N1CCCC1,36.3% (inactive)
13,CC(=O)c1ccc(N2CCN(C(=O)Nc3ccc(C)cc3)CC2)cc1,-1.7% (inactive)
14,CCOC(=O)c1nc(N)c(=O)n(-c2ccc(C)cc2)n1,-8.9% (inactive)
15,COc1ccc(S(=O)(=O)CCC(=O)N2c3ccccc3CC2C)cc1 (configuration not stated),2% (inactive)
16,Cc1ccc(Nc2nc3ccccc3c(=O)[nH]2)cc1C,-5% (inactive)
17,C=CCN1C(=NC(=O)CCC)SC2CS(=O)(=O)CC21 (configuration not stated),-8.2% (inactive)
18,CC(C)C(NC(=O)c1ccccc1Cl)C(=O)OCc1nc2scc(-c3ccccc3Cl)c2c(=O)[nH]1 (configuration not stated),-15.4% (inactive)
19,COc1cc(O)c(NC(C)=O)c2nonc12,62.4% (active)
20,Cc1ccc(NC(=S)NC2CCN(Cc3ccccc3)CC2)cc1,8.2% (inactive)
21,Cc1ccc(C)c2nc3sc(C(=O)N4CCOCC4)c(N)c3cc12,2.2% (inactive)
22,CNC(=O)C(=O)NCCCN1CCOCC1,-4.4% (inactive)
23,Cc1cccn2c(=O)c(C=Nc3ccccc3)c(NCc3ccco3)nc12,-12.9% (inactive)
24,O=S(=O)(NCCNc1ncc(C(F)(F)F)cc1Cl)C(F)(F)F,6.3% (inactive)
25,CCC(Sc1ccc2nnc(-c3ccc(OC)c(OC)c3)n2n1)C(=O)O (configuration not stated),-19.3% (inactive)
26,CC1CCN(c2ccc(/C=N\Nc3nncn3N)cc2[N+](=O)[O-])CC1,43.7% (inactive)

row,SMILES,inhibition
1,CC(CCc1ccccc1)NC(=O)CN1CCc2ccccc2C1 (configuration not stated),3.9% (inactive)
2,COc1ccc(C(=O)NC(=S)NNC(=O)c2ccc(NC(=O)C(C)C)cc2)cc1,-10.9% (inactive)
3,CCOc1cc(CNc2ccc(O)cc2)cc(Br)c1OCc1ccccc1F,29.5% (inactive)
4,CCOC(=O)c1ccc(NC(=O)CSc2nnc(CNc3ccc(C)cc3)n2C)cc1,11.2% (inactive)
5,O=[N+]([O-])c1cc(Cl)c2cccnc2c1O,47.2% (inactive)
6,O=[N+]([O-])c1cccc(/C=N/NC2=NCCCCC2)c1,-4.3% (inactive)
7,COC(=O)CSc1cc(C)nc2ccc(OC)cc12,7.7% (inactive)
8,Cc1nnc(SCc2nnc(-c3cccs3)o2)n1Cc1ccccc1,-7.3% (inactive)
9,CCCCN(C)C(=O)c1cc2cc3cc(OC)ccc3nc2o1,16.4% (inactive)
10,Cc1cccc(NCC(=O)c2c(N)n(C)c(=O)n(C)c2=O)c1C,59% (active)
11,O=C(NO)c1cc(OCC(F)(F)F)ccc1OCC(F)(F)F,-2.8% (inactive)
12,N#Cc1c(N)n(-c2ccccc2)c(=O)c2cc([N+](=O)[O-])ccc12,36.6% (inactive)
13,Cc1cc(Nc2c(C#N)c(N)nn2C)ccc1F,0.7% (inactive)
14,C/C(=N/OCc1ccc(Br)cc1)c1ccccn1,1.2% (inactive)
15,CC(=O)Nc1ccc(NC(=O)c2cccc3c2-c2ccccc2C3=O)cc1,-2.8% (inactive)
16,COc1cc(/C=C2/C(C)=C(C#N)c3nc(N)c(C#N)c(C)c32)ccc1OCC(=O)O,50.9% (active)
17,COc1ccccc1N1CCN(Cc2cc(Br)c(O)c3ncccc23)CC1,43.7% (inactive)
18,O=C(C/C=N/OCc1ccccc1F)c1cnc(-c2ccc(Cl)cc2)s1,1.3% (inactive)
19,CC(/C=N/NC(=O)CSc1nnc(SCc2ccccc2)s1)=C\c1ccco1,54.7% (active)
20,CC1(C)Oc2ccc3ccc(=O)oc3c2/C(=C/Nc2ccc(O)cc2)C1=O,14.8% (inactive)
21,CN(C)C=Nc1ncc2c3ccccc3n(CCN(C)C)c2c1C#N,17.9% (inactive)
22,O=C(CSc1nnc(SCc2cccc3ccccc23)s1)Nc1ccc(C(=O)O)cc1,10.4% (inactive)
23,C/C(=N\NC(=O)CN(c1ccccc1)S(=O)(=O)c1ccccc1[N+](=O)[O-])C(C)(C)C,8.8% (inactive)
24,CCCNC(=S)Nc1ccc2nc(-c3ccccn3)c(-c3ccccn3)nc2c1,-9.4% (inactive)
25,CC1CCC(C(C)C)C(OCC[N+](C)(C)C)C1 (configuration not stated),8.9% (inactive)
26,COc1cc2c(cc1OC)-c1cc3ccc4c(c3c[n+]1CC2)OCO4,53.6% (active)

row,SMILES,inhibition
1,COC(=O)c1ccccc1NC(=O)CNc1cc(Cl)ccc1N1CCOCC1,9.8% (inactive)
2,COc1cc(C2CC(=O)N3CN(Cc4ccco4)CSC3=C2C#N)ccc1OCc1ccccc1 (configuration not stated),74.4% (active)
3,COc1ccc(N)cc1-n1c(C)ccc1C,64.2% (active)
4,O=C(COC(=O)c1ccc2c(=O)n3c(nc2c1)CCC3)NC1CCS(=O)(=O)C1 (configuration not stated),-5.4% (inactive)
5,COc1cc(/C=C2\SC(c3ccc(C)cc3)=NC2=O)cc(OC)c1O,26.7% (inactive)
6,CCOC(=O)c1c(C)oc2c1c(C(c1cccnc1)N1CCN(C)CC1)c(O)c1ccccc12 (configuration not stated),28.8% (inactive)
7,O=[N+]([O-])c1ccc2cn[nH]c2c1,1.3% (inactive)
8,Cc1cc(C(=O)COc2cccnc2[N+](=O)[O-])c(C)n1Cc1ccco1,59.5% (active)
9,Cc1ccc(C2=NC(=O)/C(=C/c3cc(O)c(O)c(Br)c3)S2)cc1,53.2% (active)
10,Cc1ccc(C2C(C#N)=C(N)N(c3cccnc3)C3=C2C(=O)CCC3)s1 (configuration not stated),56.7% (active)
11,CC1C2CC(C(S(=O)(=O)N3CCOCC3)C2=O)C1(C)C (configuration not stated),8.3% (inactive)
12,CCOC(=O)C1(C)C=C(Nc2ccc(OC)cc2)C(=O)N1c1ccc(OC)cc1 (configuration not stated),18% (inactive)
13,CCOc1ccccc1NC(=S)NCC1CCCO1 (configuration not stated),-3.2% (inactive)
14,Cc1cc(N2CCN(c3ccc([N+](=O)[O-])c4cccnc34)CC2)c2ccccc2n1,46.7% (inactive)
15,CCNCc1ccc(OCc2ccccc2F)c(OC)c1,-4.4% (inactive)
16,CCOc1cc(N2CCOCC2)c(OCC)cc1NS(=O)(=O)c1ccc(Cl)s1,54.3% (active)
17,N#CCCCN1C(=O)C(=C(C#N)C#N)c2ccccc21,59.5% (active)
18,CCOc1cc(N2CCOCC2)c(OCC)cc1NC(=O)COC(=O)c1ccccc1C,11.5% (inactive)
19,COc1ccccc1CC(=O)Nc1ccc(O)cc1C(=O)O,2.5% (inactive)
20,CC(C)(C)c1ccc(OCC(=O)N/N=C/c2ccsc2)cc1,54.9% (active)
21,Cn1c2c(c(=O)n(C)c1=O)C1(C(=O)Nc3ccccc31)C(C#N)=C(N)O2 (configuration not stated),47.4% (inactive)
22,CCOc1cc(/C=C2\C(=O)N(Cc3ccco3)C(C)=C2C(=O)OC)ccc1O,68.2% (active)
23,Cc1nn(-c2ccccc2)c(Cl)c1C1C(C#N)=C(N)Oc2c1c(C)nn2-c1ccccc1 (configuration not stated),9% (inactive)
24,CN(C)c1ccc(Cl)cc1N,53.2% (active)

# — PubChem BioAssay AID1220 (Sanford-Burnham Center for Chemical Genomics, 2008)
